Sampled rows, rich in hits. Any-hit rate of the full collection: about 5.1%.
PNC assembly inh: perinucleolar compartment assembly inhibition; PC3M PTB-GFP, PNC prevalence imaging, 16 h; stronger effect = lower value; activity change (PNC), negative = inhibition, % at 10 µM; hit rate 3.1% among 140,000;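 active = readout at or below -70, meaning at least 70% loss of cells showing the perinucleolar compartment, a nuclear body marking cancer cells; inconclusive = readout between -30 and a set limit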
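PC3M cells stably expressing PTB-GFP, 750–1000 cells/well, treated 16 h at 37 °C with compound (23 nl of library stock), in duplicate. After paraformaldehyde fixation and Hoechst stain, imaged at 20x; PNC prevalence scored by image analysis.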
NPSR antagonist: blocks cAMP signaling of the human neuropeptide S receptor; CHO-NPSR cells, cAMP TR-FRET, antagonist mode; Potency, µM (doses to about 38.3 µM), actives largely listed as inhibitors; hit rate 1% among 220,000; AID 1461; note: nearly all actives have a fitted effect of over 50% in size
Target sequence (Q6W5P4 whole entry, looked up): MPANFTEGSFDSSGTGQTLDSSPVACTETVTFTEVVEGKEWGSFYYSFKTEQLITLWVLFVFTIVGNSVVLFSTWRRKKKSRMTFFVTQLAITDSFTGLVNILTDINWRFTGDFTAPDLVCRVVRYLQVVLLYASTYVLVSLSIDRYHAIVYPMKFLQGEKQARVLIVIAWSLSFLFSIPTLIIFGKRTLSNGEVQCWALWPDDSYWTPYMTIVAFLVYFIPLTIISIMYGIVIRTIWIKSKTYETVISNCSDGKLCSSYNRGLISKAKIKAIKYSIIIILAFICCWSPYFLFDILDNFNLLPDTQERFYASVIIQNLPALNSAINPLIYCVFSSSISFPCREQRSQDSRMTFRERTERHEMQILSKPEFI
Tau ThT inhib: blocks human tau fibril formation measured by thioflavin T; recombinant tau K18 P301L, heparin-induced fibrillization, ThT fluorescence; Potency, µM (top dose mostly 57.4 µM), most hits filed as inhibitors; hit rate 2.1% among 270,000; AID 1460; note: nearly all actives have a fitted effect of over 55% in size
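Aggregation was driven by heparin (20 uM final) acting on recombinant tau […] bearing P301L in 100 mM sodium acetate pH 7; fibrils were detected with Thioflavin T.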
Tau fluor counter: counter-screen for tau fibril formation inhibitors; tau K18 P301L Alexa594 fluorescence, heparin fibrillization; Potency, µM (top dose mostly 57.7 µM); hit rate 0.93% among 280,000; note: nearly all actives have a fitted effect of over 55% in size
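Human tau K18 P301L (15 uM unlabeled, 0.24 uM Alexa 594-labeled) in 100 mM sodium acetate pH 7 with 20 uM heparin, 6 hr at 37 C. ThT 30 uM added, 1 hr ambient; Alexa 594 FP and total fluorescence read at 555/632 nm.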
Tau fibril FP: tau fibrillization inhibition (FP) | P10636 | K18 P301L tau heparin fibrillization, Alexa594 FP, 6 h | Potency, µM (highest dose often 57.7 µM), hits mostly inhibitors | hit rate 0.39% among 280,000 | AID 1468; note: nearly all actives have a fitted effect of over 55% in size
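Human tau K18 […] P301L fragment, 15 uM unlabeled plus 0.24 uM Alexa 594-labeled tau (final), with compound and 20 uM heparin in 100 mM sodium acetate pH 7; 6 hr at 37 C, then Alexa 594 FP read.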
JMJD2E inh: JMJD2E (human) inhibition; B2RXH2; JMJD2E catalytic domain, FDH-coupled NADH fluorescence (FDH is formaldehyde dehydrogenase); Potency, µM (highest dose often 57.1 µM), actives largely listed as inhibitors; hit rate 1.6% among 230,000; AID 2147; active = well fitted inhibition curve with a large enough effect, not every such curve was filed as active; inconclusive = small, poorly fitted or top-dose-only effect, or another doubt; inactive = no such curve, though single readings can be large or run the other way; note: nearly all actives have a fitted effect of over 50% in size
Target sequence (B2RXH2 1-337 limits assumed): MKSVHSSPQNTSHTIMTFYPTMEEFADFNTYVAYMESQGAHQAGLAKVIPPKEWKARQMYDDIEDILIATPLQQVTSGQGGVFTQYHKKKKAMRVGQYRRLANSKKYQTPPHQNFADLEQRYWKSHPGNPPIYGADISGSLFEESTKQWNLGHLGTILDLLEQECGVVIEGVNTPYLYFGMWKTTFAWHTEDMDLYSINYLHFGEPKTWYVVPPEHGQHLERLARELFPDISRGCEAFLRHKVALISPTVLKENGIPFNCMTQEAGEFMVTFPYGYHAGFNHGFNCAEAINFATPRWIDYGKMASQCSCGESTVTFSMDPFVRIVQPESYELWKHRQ
Hits are given with their value; ! = a repeat was not active; [ ] = dose if it differs, or a comment. Unless noted, calls come from the whole dose curve; as a rule, active = well fitted curve in the direction sought with a large enough effect; inconclusive = small, poorly fitted or top-dose-only effect, or another doubt; inactive = no such curve, though single readings can be large; an effect the other way counts as inactive or inconclusive.

How did O=C(Nc1cnc(N2CCN(c3ccccc3)CC2)c(C(=O)O)c1)c1cccs1 do in these assays?
Tau ThT inhib: inconclusive; Tau fluor counter: inactive; Tau fibril FP: inactive

What do the screens show for `CCCOc1ccc(-c2nc(-c3ccc([N+](=O)[O-])cc3)cs2)cc1`?
NPSR antagonist: inactive; Tau ThT inhib: inconclusive; Tau fluor counter: inconclusive; Tau fibril FP: inactive; JMJD2E inh: inactive

How did CC1(OC(=O)CCc2ccccc2)C(=O)C=C2C=C(c3ccc(C#N)cc3)N(c3ccccc3)C=C2C1=O (stereo unspecified) do in these assays?
NPSR antagonist: inactive; Tau ThT inhib: 13µM!; Tau fluor counter: inactive[11.6 µM]; Tau fibril FP: inconclusive; JMJD2E inh: 11µM

How did Cc1nnc(NC(=O)c2ccc(S(=O)(=O)N(C)Cc3ccccc3)cc2)o1 do in these assays?
PNC assembly inh: inactive; NPSR antagonist: inactive; Tau ThT inhib: inactive; Tau fluor counter: inactive; Tau fibril FP: inactive; JMJD2E inh: inconclusive

How did O=C(/C=C/c1ccc(Cl)cc1)Nc1nc(-c2cccs2)ns1 do in these assays?
Tau ThT inhib: inactive; Tau fluor counter: inactive; Tau fibril FP: inconclusive

Results for CCOC(=O)c1c(C)n(-c2ccc(C)cc2)c2c(C(C(C)=O)C(=O)O)c(Br)c(O)c(O)c12 (stereo unspecified) ?
PNC assembly inh: inconclusive; NPSR antagonist: 10µM; Tau ThT inhib: inconclusive; Tau fluor counter: inconclusive; Tau fibril FP: inconclusive; JMJD2E inh: inconclusive

Results for C(=N\Nc1nc2ccccc2[nH]1)/c1ccc2ncccc2c1 ?
NPSR antagonist: inactive; Tau fluor counter: inconclusive; Tau fibril FP: inconclusive; JMJD2E inh: inactive

What do the screens show for `O=C(Cn1nc(C(F)(F)F)c2c1CCCC2)Nc1cccc(Cl)c1`?
Tau ThT inhib: inactive; Tau fluor counter: inconclusive; Tau fibril FP: inconclusive

How did COCc1ccc(O)c2ncccc12 do in these assays?
PNC assembly inh: inactive; NPSR antagonist: 3.98µM; Tau ThT inhib: inactive; Tau fluor counter: inactive; Tau fibril FP: inactive; JMJD2E inh: 10µM

Results for COc1ccc(-c2cn3cccnc3n2)cc1NC(=O)c1c(F)cccc1F ?
Tau ThT inhib: inactive; Tau fluor counter: inactive; Tau fibril FP: inconclusive

Results for C/C(=N/NC(=O)c1ccncc1)C1=C(O)CC(C)(C)CC1=O ?
NPSR antagonist: inactive; Tau ThT inhib: inactive; Tau fluor counter: inactive; Tau fibril FP: inactive; JMJD2E inh: 14.1µM

How did CCN(CC)c1ccc(/C=N/NC(=O)c2ccco2)cc1 do in these assays?
PNC assembly inh: -93.8; NPSR antagonist: inactive; Tau ThT inhib: inconclusive; Tau fluor counter: inconclusive; Tau fibril FP: inactive; JMJD2E inh: inconclusive

How did COc1ccc(NC2C=CS(=O)(=O)C2)cc1 (stereo unspecified) do in these assays?
PNC assembly inh: inactive; NPSR antagonist: inactive; Tau ThT inhib: inactive; Tau fluor counter: inactive; Tau fibril FP: inactive; JMJD2E inh: inactive

Results for N#CC1=C2SCN(C3CCCCC3)CN2C(=O)CC1c1c(F)cccc1Cl (stereo unspecified) ?
Tau ThT inhib: 32µM; Tau fluor counter: inactive; Tau fibril FP: inconclusive

What do the screens show for `Nc1ccc(CC2SC(=O)NC2=O)cc1` (stereo unspecified)?
PNC assembly inh: inactive; NPSR antagonist: inactive; Tau ThT inhib: inconclusive; Tau fluor counter: inactive; Tau fibril FP: inactive; JMJD2E inh: inactive

Results for O=C1OCC/C1=C\c1ccc2c(c1)OCO2 ?
NPSR antagonist: inactive; Tau ThT inhib: inactive; Tau fluor counter: inactive; Tau fibril FP: inactive; JMJD2E inh: inactive

How did Nc1nc(Cl)cc(N2CCC(c3cc(-c4ccc(Cl)cc4)n[nH]3)CC2)n1 do in these assays?
PNC assembly inh: inactive; NPSR antagonist: 10µM; Tau ThT inhib: inactive; Tau fluor counter: inconclusive; Tau fibril FP: inactive; JMJD2E inh: inactive

What do the screens show for `Oc1ccccc1-c1nc(/C=C/c2ccccc2)nn1-c1ccccc1`?
PNC assembly inh: inactive; NPSR antagonist: inactive; Tau ThT inhib: inactive; Tau fluor counter: inconclusive; Tau fibril FP: inactive; JMJD2E inh: inactive

How did O=[N+]([O-])c1ccc(-c2nc(C(Cl)Cl)c3ccccc3n2)cc1 do in these assays?
NPSR antagonist: 2µM; Tau ThT inhib: inactive; Tau fluor counter: inactive; Tau fibril FP: inactive; JMJD2E inh: inactive

What do the screens show for `CCOc1cc(CNc2ccc(N3CCCCC3)cc2)cc(Br)c1OCC(=O)NC(C)(C)C`?
PNC assembly inh: inactive; NPSR antagonist: inactive; Tau ThT inhib: inconclusive; Tau fluor counter: inactive; Tau fibril FP: inactive; JMJD2E inh: 3.2µM

Results for O=C(Nc1ccc(N2CCCC2)cc1)c1cccc(F)c1 ?
PNC assembly inh: inactive; NPSR antagonist: inactive; Tau ThT inhib: 12.6µM; Tau fluor counter: inconclusive; Tau fibril FP: inconclusive; JMJD2E inh: inactive

How did COC(=O)c1sc(-c2ccccc2)cc1NC(=O)Nc1ccc(F)cc1 do in these assays?
Tau ThT inhib: inactive; Tau fluor counter: inconclusive; Tau fibril FP: 18µM

What do the screens show for `COc1ccc(-n2cc(-c3ccccc3)c3c(N4CCCC(C)C4)ncnc32)cc1` (stereo unspecified)?
Tau ThT inhib: inactive; Tau fluor counter: inactive; Tau fibril FP: inactive

How did FC(F)Oc1ccc(-c2csc(Cc3nnc4n3CCCCC4)n2)cc1 do in these assays?
PNC assembly inh: -100.0; NPSR antagonist: inactive; Tau ThT inhib: inactive; Tau fluor counter: inactive; Tau fibril FP: inactive; JMJD2E inh: inactive

Results for CN(c1ccccc1C(=O)Nc1ccc2c(c1)OCO2)S(C)(=O)=O ?
PNC assembly inh: -100; NPSR antagonist: inactive; Tau ThT inhib: inconclusive; Tau fluor counter: inactive; Tau fibril FP: inactive; JMJD2E inh: inactive

Results for CCOC(=O)c1c(C)n(-c2ccc(C)cc2)c2c(CC(C)=O)c(Br)c(OC)c(O)c12 ?
PNC assembly inh: inactive; NPSR antagonist: 10µM; Tau ThT inhib: inactive; Tau fluor counter: inactive; Tau fibril FP: inactive; JMJD2E inh: inactive

How did Cc1c(C(=O)NCc2ccccc2Cl)sc2nc[nH]c(=O)c12 do in these assays?
Tau ThT inhib: inactive; Tau fluor counter: inactive; Tau fibril FP: inactive

What do the screens show for `Cc1ccc(N2C(=O)C(CC(=O)Nc3ccccc3)N(CCC3=CCCCC3)C2=O)cc1` (stereo unspecified)?
Tau ThT inhib: inactive; Tau fluor counter: inconclusive; Tau fibril FP: inactive

How did COc1cccc(-n2c(=O)c3sc4ccccc4c3n(CC(=O)Nc3cccc(Cl)c3)c2=O)c1 do in these assays?
Tau ThT inhib: inactive; Tau fluor counter: inconclusive; Tau fibril FP: 22µM

What do the screens show for `Fc1ccc(-c2csc(-c3nc(-c4ccc(Br)s4)cs3)n2)cc1`?
Tau ThT inhib: inactive; Tau fluor counter: inactive; Tau fibril FP: inactive

Bioassay records: PubChem, National Center for Advancing Translational Sciences (NCATS)
